High-throughput results: PubChem BioAssay, National Center for Advancing Translational Sciences (NCATS)
Marburg entry inh = qHTS for inhibitors of binding or entry into cells for Marburg Virus; Marburg virus pseudotyped entry inhibition, cell reporter; Potency, µM (top dose mostly 37.8 µM), without a hit: at the top dose activity change, negative = inhibition, usual class: inhibitors; 300,000 compounds, 1.8% hits; AID 540276, 2011; calls by dose curve; tested in HEK293 cells; also: potency is read from the fitted curve at half-maximal effect; % is scaled to controls: 0 for no effect and ±100 for the full control effect
FMDV inh = High Throughput Screening for Foot and Mouth Disease Virus Antivirals; FMDV antiviral cell-based qHTS; Potency, µM (doses to about 57.9 µM), for inactives: at the top dose activity change, negative = inhibition, most hits filed as inhibitors; 410,000 compounds, 1.2% hits; AID 1159524, 2015; calls by dose curve; tested in HEK293T cells; also: read-out not given here; potency is read from the fitted curve at half-maximal effect; % is scaled to controls: 0 for no effect and ±100 for the full control effect; nearly all actives have a fitted effect of over 45% in size
HCV inh = qHTS Assay for Inhibitors of Hepatitis C Virus (HCV); Huh7.5.1 HCVcc-Cre infection, luciferase reporter, 44 h; 340,000 compounds, 3.4% hits; Potency, µM (top dose mostly 41.8 µM), inactives show at the highest dose activity change, negative = inhibition, usual class: inhibitors; active = well fitted inhibition curve with a large enough effect; inconclusive = small, poorly fitted or top-dose-only effect, or another doubt; inactive = no such curve, though single readings can be large or run the other way; also: potency is read from the fitted curve at half-maximal effect; % is scaled to controls: 0 for no effect and ±100 for the full control effect
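Cells seeded at 1,000/well and cultured 4 h, then compounds added followed by HCVcc-Cre virus (~0.5 moi). After 44 h further culture, luciferase substrate was added, plates held 15 min at room temperature, and luminescence read for 15 sec.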
HCMV inh = qHTS Assay for inhibitors of the human cytomegalovirus (HCMV) | HFF cells, HCMV-luciferase reporter, 72 h; stronger effect = lower value | activity change, negative = inhibition, % at 57.5 µM | 410,000 compounds, 4.5% hits; in the data active = activity change below about -60%; inconclusive = no clear call, values can overlap the other calls; inactive = above about -39%; also: % is scaled to controls: 0 for no effect and ±100 for the full control effect
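Cell-based, HFFs, 1000 cells/well, 16 h 37C; cpds in DMSO + HCMV-luc, MOI 1 PFU/cell; 72 h 37C; OneGlo luminescence after 5 min RT; norm. to buffer vs Salinomycin 10uM.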
LASV entry inh = qHTS for Inhibitors of binding or entry into cells for Lassa Virus; 300,000 compounds, 1.2% hits; Lassa virus pseudotype entry inhibition, cell reporter; Potency, µM (doses to about 37.9 µM), for the others: at the highest dose activity change, negative = inhibition, actives largely listed as inhibitors; calls by dose curve; tested in HEK293 cells; also: potency is read from the fitted curve at half-maximal effect; % is scaled to controls: 0 for no effect and ±100 for the full control effect; nearly all actives have a fitted effect of over 50% in size
SARS PLpro yeast = qHTS of Yeast-based Assay for SARS-CoV PLP | S. cerevisiae expressing SARS-CoV PLpro, growth rescue | Potency, µM (doses to about 32.9 µM), for inactives: at the highest dose activity, positive = growth rescue, actives largely listed as activators | 330,000 compounds, 0.19% hits | AID 485353, 2010; calls by dose curve; also: potency is read from the fitted curve at half-maximal effect; 0% is about no effect; nearly all actives have a fitted effect of over 55% in size
An asterisk follows results filed as active; ! = not confirmed by another sample; [ ] = another dose, or the depositor's remark. In the library only some 8% were active in any assay of this set; here they are far more common.

Results for Cn1cc(C(=O)N/N=C/c2c(O)ccc3ccccc23)ccc1=O ?
FMDV inh: -7%; HCV inh: 4.5µM*; HCMV inh: -99*; SARS PLpro yeast: 1%

Results for CCn1c(=NC(=O)c2ccc(N3C(=O)CCC3=O)cc2)sc2c(OC)ccc(OC)c21 ?
Marburg entry inh: 4%; FMDV inh: inconclusive; HCV inh: 14µM*; HCMV inh: -8; SARS PLpro yeast: -2%

How did O=c1c2ccccc2nc(COc2ccccc2)n1/N=C/c1c[nH]c2ccccc12 do in these assays?
Marburg entry inh: 28%; FMDV inh: -8%; HCV inh: 0%; HCMV inh: -18; LASV entry inh: inconclusive; SARS PLpro yeast: -21%

What do the screens show for `CCCCn1c(N)c(N(CC(C)C)C(=O)C2CCN(S(=O)(=O)c3ccc(C)cc3)CC2)c(=O)[nH]c1=O`?
Marburg entry inh: 20%; FMDV inh: -22%; HCV inh: -9%; HCMV inh: -21; LASV entry inh: -24%; SARS PLpro yeast: 6%

How did C/C(=N\Nc1cccc([N+](=O)[O-])c1)c1cc(F)ccc1O do in these assays?
FMDV inh: 21%; HCV inh: 10µM*; HCMV inh: -27; SARS PLpro yeast: 0%

Results for O=C(NCc1ccc2c(c1)OCO2)[C@@H]1[C@@H](CO)[C@@H]2Cn3c(cccc3=O)[C@H]1N2Cc1cccnc1 ?
HCMV inh: 19

Results for COc1cccc(CN2C(=O)NC(C)(C3CCN(Cc4cccc(O)c4)CC3)C2=O)c1OC (stereo unspecified) ?
FMDV inh: -13%

How did CCCCCN1C=CC(=C2C(=O)c3ccccc3C2=O)C=C1 do in these assays?
FMDV inh: 2.8µM*; HCV inh: -8%; HCMV inh: -90*; SARS PLpro yeast: -20%

What do the screens show for `CCOC(=O)Cc1ccc(NC(=O)N2CCC(CN3CCC(C)CC3)CC2)cc1`?
FMDV inh: -19%; HCMV inh: 3; LASV entry inh: 23%[46.1 µM]

Results for C=C(C)c1cccc(C(C)(C)NC(=O)Nc2ccc(C)cn2)c1 ?
Marburg entry inh: -27%; FMDV inh: -21%; HCV inh: 8.9µM*; HCMV inh: -39; LASV entry inh: -14%; SARS PLpro yeast: -24%

Results for COc1ccc(Nc2sc(C(=O)c3ccc(Cl)cc3)c(N)c2C(=O)Nc2ccccc2OC)cc1 ?
Marburg entry inh: inconclusive; FMDV inh: -24%; HCV inh: inconclusive; HCMV inh: inconclusive; LASV entry inh: -28%; SARS PLpro yeast: -5%

How did Cc1nn(C2CCS(=O)(=O)C2)c(Cl)c1/C=C/C(=O)OCC(N)=O (stereo unspecified) do in these assays?
Marburg entry inh: 3%; FMDV inh: -11%; HCV inh: 2%; HCMV inh: -23; SARS PLpro yeast: 0%

What do the screens show for `CCOC(=O)C(C(C)=O)c1c(Br)c(O)c(O)c2c(C(=O)c3ccc(C)cc3)coc12` (stereo unspecified)?
Marburg entry inh: 2.3µM*!; FMDV inh: -29%; HCMV inh: -96*; LASV entry inh: -94%[14.3 µM]; SARS PLpro yeast: 8%

What do the screens show for `CC1CN(C(=O)c2cc(S(=O)(=O)N(C)c3ccc(F)cc3)ccc2Cl)CC(C)O1` (stereo unspecified)?
Marburg entry inh: inconclusive; FMDV inh: -30%; HCV inh: 10µM*; HCMV inh: -29; LASV entry inh: inconclusive; SARS PLpro yeast: 7%

How did Cc1cc(O)c2c(c1O)C(=O)C(O)=C(O)C2=O do in these assays?
FMDV inh: -19%

Results for Cc1cccc(/C=C2/Sc3ccc(C(=O)N4CCOCC4)cc3NC2=O)c1 ?
FMDV inh: -1%; HCV inh: -25%; HCMV inh: -75*; SARS PLpro yeast: -1%

What do the screens show for `COc1ccc(F)cc1-c1cc(C(=O)Nc2ccc(C)c(NS(C)(=O)=O)c2)[nH]n1`?
FMDV inh: 35µM*; HCMV inh: -28

How did O=S(=O)(N1CCCCC1)N1CCN(CC(O)COc2ccc3cc(Br)ccc3c2)CC1 (stereo unspecified) do in these assays?
Marburg entry inh: -21%; FMDV inh: inconclusive; HCV inh: inconclusive; HCMV inh: inconclusive; LASV entry inh: -28%; SARS PLpro yeast: -20%

Results for CC[n+]1c(/C=C/c2c[nH]c3ccccc23)ccc2cc(C)ccc21 ?
Marburg entry inh: inconclusive; FMDV inh: 13µM*; HCV inh: 4.5µM*; HCMV inh: -99*; LASV entry inh: inconclusive; SARS PLpro yeast: -9%

What do the screens show for `Cc1ccc(C(C)C)c(OCCCn2c(=O)oc3ccc(C)cc32)c1`?
Marburg entry inh: -19%[46.1 µM]; FMDV inh: -22%; HCMV inh: -17; LASV entry inh: 15%[46.1 µM]

What do the screens show for `Cc1ccc(NC(=O)C2CCCN2S(=O)(=O)c2ccc3nc(-c4ccccc4)[nH]c3c2)cc1C` (stereo unspecified)?
FMDV inh: -17%; HCMV inh: inconclusive; LASV entry inh: -23%[46.1 µM]

How did CC(C)CN1CCN(C2CCN(C(C)C)CC2)C(CCO)C1 (stereo unspecified) do in these assays?
SARS PLpro yeast: 1%

How did Cc1cc(C)cc(-n2nc(C)cc2N)c1 do in these assays?
Marburg entry inh: -10%; FMDV inh: 21%; HCV inh: 10µM*; HCMV inh: 33; LASV entry inh: -10%; SARS PLpro yeast: -7%

Results for CCOc1ccc(NC(=O)C2CCN(S(=O)(=O)c3c(C)noc3/C=C/c3ccco3)CC2)cc1 ?
Marburg entry inh: inconclusive; FMDV inh: -27%; HCMV inh: -78*; LASV entry inh: 5%[46.1 µM]

Results for Cc1cc(C)c(NC(=O)CN2c3ccccc3S(=O)(=O)c3ccccc32)c(C)c1 ?
FMDV inh: -8%; HCMV inh: 24; LASV entry inh: 0%[46.1 µM]

What do the screens show for `O=C(c1cc2sccc2n1Cc1ccc(F)cc1)N1CCN(c2nc3ccccc3s2)CC1`?
Marburg entry inh: 3.5µM*; FMDV inh: inconclusive; HCV inh: 3.2µM*; HCMV inh: inconclusive; LASV entry inh: -35%; SARS PLpro yeast: 20%

Results for CN(Cc1ccccc1F)c1nc(-c2cccs2)nc2ccccc12 ?
Marburg entry inh: 3%; FMDV inh: inconclusive; HCV inh: inconclusive; HCMV inh: -60*; LASV entry inh: 0%; SARS PLpro yeast: -52%

How did Cc1ccc(NC(=S)NCCC(c2ccccc2)c2ccccc2)c(C)c1 do in these assays?
Marburg entry inh: inconclusive; FMDV inh: 10%; HCV inh: 11µM*; HCMV inh: -62*; LASV entry inh: inconclusive; SARS PLpro yeast: -14%
